Measured values from PubChem BioAssay (NCATS).
Records with an inconclusive call do not appear. Active and inactive are the calls of the source. Unless noted, calls follow the shape of the dose curve; as a rule, active = well fitted curve in the direction sought with a large enough effect; inconclusive = small, poorly fitted or top-dose-only effect, or another doubt; inactive = no such curve, though single readings can be large; an effect the other way counts as inactive or inconclusive.

Columns and labels:
[1] = Cell Viability - LYMP2-023 (AID 975); also: nearly all actives have a fitted effect of over 55% in size; also: potency is read from the fitted curve at half-maximal effect
Method in brief: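 LYMP2-023 human lymphoblastoid cells, 2500/well, preincubated 5 hr at 37 C, then compound-treated 24 hr at 37 C in complete medium. CellTiter-Glo luminescence (ATP) after 30 min at room temperature; AC50 from Hill-equation fits; tetraoctylammonium bromide positive control.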

[2] = Cell Viability - LYMP2-025 (AID 976); also: potency is read from the fitted curve at half-maximal effect
Method in brief: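 Human lymphoblastoid LYMP2-025 cells, 2500/well, exposed 24 h at 37 C in complete medium in 1536-well qHTS. Viability as cellular ATP by CellTiter-Glo luminescence; AC50 from Hill fits of concentration-response data.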

[3] = Cell Viability - LYMP2-002 (AID 977);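 also: compound exposure lasted 24 h at 37 °C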; also: potency is read from the fitted curve at half-maximal effect
Method in brief: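 Cytotoxicity is scored as concentration-dependent loss of cellular ATP in a human lymphoblastoid line after 24 hr compound treatment at 37 C. AC50 is obtained by modelling concentration-response data with the Hill equation.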

[4] = Cell Viability - LYMP2-006 (AID 978); also: nearly all actives have a fitted effect of over 60% in size; also: potency is read from the fitted curve at half-maximal effect
Method in brief: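 Cells are seeded at 2500 per well and rested 5 hr at 37 C. Compounds are added across a concentration series for 24 hr at 37 C, after which ATP is quantified by luciferase luminescence.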

[5] = Cell Viability - LYMP2-007 (AID 979);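 also: cells exposed to compound for 24 h before reading; nearly all actives have a fitted effect of over 60% in size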; also: potency is read from the fitted curve at half-maximal effect
Method in brief: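 Human lymphoblastoid LYMP2-007 cells (2500/well) preincubated 5 h at 37 C, then treated 24 h at 37 C in complete medium. Viability by CellTiter-Glo ATP luminescence after 30 min at room temperature; AC50 from Hill fits.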

[6] = Cell Viability - LYMP2-008 (AID 980); also: nearly all actives have a fitted effect of over 60% in size; also: potency is read from the fitted curve at half-maximal effect
Method in brief: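 LYMP2-008 lymphoblastoid cells (2500/well) plated 5 h, then treated 24 h at 37 C in complete medium. Viability read as intracellular ATP by CellTiter-Glo luminescence after 30 min at room temperature; AC50 from Hill fits.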

[7] = Cell Viability - LYMP2-010 (AID 981); also: nearly all actives have a fitted effect of over 55% in size; also: potency is read from the fitted curve at half-maximal effect
Method in brief: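 Human lymphoblastoid LYMP2-010 cells (2500/well) treated 24 h at 37 C in complete medium; viability read as intracellular ATP by CellTiter-Glo luminescence. AC50 from Hill fits of concentration-response data; tetraoctylammonium bromide positive control.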

[8] = Cell Viability - LYMP2-012 (AID 982);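 also: cellular ATP by luciferase luminescence where a drop means cytotoxicity; cells exposed to compound for one day before reading; nearly all actives have a fitted effect of over 55% in size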; also: potency is read from the fitted curve at half-maximal effect
[9] = Cell Viability - LYMP2-014 (AID 983); also: nearly all actives have a fitted effect of over 50% in size; also: potency is read from the fitted curve at half-maximal effect
Method in brief: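 LYMP2-014 human lymphoblastoid cells, 2500/well, treated 24 h at 37 C in complete medium; viability by CellTiter-Glo ATP luminescence after 30 min at room temperature. AC50 from Hill fits of qHTS concentration-response; tetraoctylammonium bromide positive control.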

[10] = Cell Viability - LYMP2-016 (AID 984); also: nearly all actives have a fitted effect of over 55% in size; also: potency is read from the fitted curve at half-maximal effect
Method in brief: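 Cells were seeded at 2500 per well and rested 5 hr before a 24 hr compound exposure at 37 C. Viability was then gauged as cellular ATP by luciferase luminescence, with AC50 values fitted to the Hill equation.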

[11] = Cell Viability - LYMP2-018 (AID 985); also: nearly all actives have a fitted effect of over 50% in size; also: potency is read from the fitted curve at half-maximal effect
Method in brief: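 Human lymphoblastoid LYMP2-018 cells, 2500/well, settled 5 hr at 37 C then exposed to compound 24 hr at 37 C; intracellular ATP measured by CellTiter-Glo luminescence. AC50 from Hill-equation concentration-response fits.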

[12] = Cell Viability - LYMP2-020 (AID 986); also: nearly all actives have a fitted effect of over 55% in size; also: potency is read from the fitted curve at half-maximal effect
Method in brief: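 Human lymphoblastoid LYMP2-020 cells (2500/well) preincubated 5 h at 37 C, then treated 24 h at 37 C. Viability measured as intracellular ATP by CellTiter-Glo luminescence after 30 min at room temperature; AC50 from Hill fits.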

[13] = Cell Viability - LYMP2-022 (AID 987); also: nearly all actives have a fitted effect of over 55% in size; also: potency is read from the fitted curve at half-maximal effect
Method in brief: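 LYMP2-022 lymphoblastoid cells (2500/well, complete medium) were treated with compounds for 24 hours at 37 C; intracellular ATP was then read by CellTiter-Glo luminescence after 30 min at room temperature. AC50 values were derived from Hill-equation fits.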

[14] = Cell Viability - LYMP2-024 (AID 988); also: nearly all actives have a fitted effect of over 60% in size; also: potency is read from the fitted curve at half-maximal effect
Method in brief: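 Human lymphoblastoid LYMP2-024 cells (2500/well) rested 5 hr, then treated with compound for 24 hr at 37 C in complete medium. Viability was measured as intracellular ATP by CellTiter-Glo luminescence. AC50 values came from Hill-equation fits.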

[15] = Cell Viability - LYMP2-026 (AID 989); also: nearly all actives have a fitted effect of over 50% in size; also: potency is read from the fitted curve at half-maximal effect
Method in brief: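 Human lymphoblastoid LYMP2-026 cells, 2500/well, exposed to compound 24 h at 37 C in complete medium. Viability as intracellular ATP by CellTiter-Glo luminescence; AC50 from Hill fits of qHTS concentration-response.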

[16] = Cell Viability - LYMP1-002 - Assay at 24 hr (AID 993); also: potency is read from the fitted curve at half-maximal effect
Method in brief: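 Human lymphoblastoid LYMP1-002 cells (2500/well) treated 24 h at 37 °C; viability as intracellular ATP by CellTiter-Glo luminescence. Tetraoctylammonium bromide as positive control; AC50 from Hill-equation fits of qHTS concentration-response.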

[17] = Cell Viability - LYMP1-002 - Assay at 40 hr (AID 994); also: nearly all actives have a fitted effect of over 60% in size; also: potency is read from the fitted curve at half-maximal effect
Method in brief: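 LYMP1-002 human lymphoblastoid cells (2500/well, complete medium) were treated with compounds for 40 hr at 37 C. Intracellular ATP was measured by CellTiter-Glo luminescence, and AC50 values came from Hill-equation fits of concentration-response data; tetraoctylammonium bromide was the positive control.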

[18] = target: Alpha-galactosidase A (Homo sapiens) (UniProt P06280); assay: Counterscreen for Glucocerebrosidase Inhibitors: qHTS Assay for Human alpha-Galactosidase at pH 4.5 (AID 992)
Alpha-galactosidase A (Homo sapiens), sequence (P06280 whole entry, looked up): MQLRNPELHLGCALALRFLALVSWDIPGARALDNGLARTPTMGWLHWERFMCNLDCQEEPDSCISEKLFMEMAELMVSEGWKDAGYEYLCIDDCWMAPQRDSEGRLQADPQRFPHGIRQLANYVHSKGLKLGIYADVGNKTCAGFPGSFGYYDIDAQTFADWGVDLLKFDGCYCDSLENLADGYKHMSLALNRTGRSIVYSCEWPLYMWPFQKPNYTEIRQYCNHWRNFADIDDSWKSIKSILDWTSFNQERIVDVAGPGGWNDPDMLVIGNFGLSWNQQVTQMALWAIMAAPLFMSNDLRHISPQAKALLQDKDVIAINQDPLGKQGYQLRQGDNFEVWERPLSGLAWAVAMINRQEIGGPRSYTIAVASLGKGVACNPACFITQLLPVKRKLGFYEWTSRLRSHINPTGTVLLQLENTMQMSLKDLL
Method in brief: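 Quantitative HTS: compounds tested from 0.7 nM up to 77 uM against 2 nM enzyme with 80 uM 4-MU alpha-D-galactopyranoside. The 20 min room-temperature reaction is stopped with 1M NaOH/1M glycine, pH 10.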

[19] = target: alpha-glucosidase (Oryza sativa, rice) (UniProt Q653V4); assay: Counterscreen for Glucocerebrosidase Inhibitors: qHTS Assay for Rice alpha-Glucosidase at pH 5.0 (AID 997)
Method in brief: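 Rice alpha-glucosidase (4 nM final) with 400 uM 4-methylumbelliferyl-alpha-D-glucopyranoside in citrate buffer pH 5.0, 20 min at room temperature, stopped at pH 10; fluorescence 365/440 nm, compounds 0.7 nM–77 uM, AC50 from Hill fits.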

[20] = Validation of Assay for Modulators of Lamin A Splicing (AID 1459; active = well fitted curve in the direction sought with a large enough effect in the signal ratio; the % refers to the signal ratio;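 also: cells exposed to compound for two days before reading; ratio rise marks activators and ratio drop marks inhibitors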)
Method in brief: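 HeLa S3 lamin A-EGFP/DsRed2 stable clone, 600 cells/well, Opti-MEM 2% FBS; compounds by pin tool; 48 hrs, 37 °C/5% CO2; Acumen 488 nm scan, objects 10-100 um; GFP/RFP intensity ratio.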

Measured: Potency

Nc1ccc([N+](=O)[O-])cc1O
not listed: [18] | [19] | [20]
inactive: all other assays above

Nc1nc2ccc([N+](=O)[O-])cc2s1
not listed: [7] | [18] | [19] | [20]
inactive: all other assays above

Nc1ccc(O)c([N+](=O)[O-])c1
not listed: [18] | [19] | [20]
inactive: all other assays above

Cc1cc(NC(=O)Nc2ccc3c(ccn3C)c2)sn1
inactive: [18] | [19] | [20]

O=C(O)c1cc([N+](=O)[O-])ccc1NCCCc1ccccc1
inactive: [18] | [19] | [20]

O=c1cc(-c2ccccc2)oc2ccccc12
not listed: [18] | [19] | [20]
inactive: all other assays above

Oc1ccccc1O
inactive: [1] | [2] | [5] | [6] | [10] | [18] | [16] | [19]

C#C[C@]1(O)CC[C@H]2[C@@H]3CCc4cc(O)ccc4[C@H]3CC[C@@]21C
not listed: [17] | [18] | [19] | [20]
inactive: all other assays above

COc1cc(CNC(=O)CCCC/C=C/C(C)C)ccc1O
not listed: [11] | [18] | [19] | [20]
inactive: all other assays above

CC1(C)S[C@@H]2[C@H](NC(=O)[C@H](N)c3ccccc3)C(=O)N2[C@H]1C(=O)O
not listed: [18] | [19] | [20]
inactive: all other assays above

O=Nc1ccc2oc(=O)ccc2c1
inactive: [18] | [19]

Nc1ccc(O)c(C(=O)O)c1
not listed: [18] | [19] | [20]
inactive: all other assays above

C=C[C@H]1CN2CC[C@@H]1C[C@@H]2[C@@H](O)c1ccnc2ccc(OC)cc12
inactive: [18] | [19]

CCCn1c(=O)c2[nH]c(-c3ccc(OCC(=O)NCCN)cc3)nc2n(CCC)c1=O
inactive: [18] | [19] | [20]

Clc1ccc(N2CCN(Cc3c[nH]c4ncccc34)CC2)cc1
inactive: [18] | [19] | [20]

NCCCCC(=O)O
inactive: [18] | [19] | [20]

CCCOC(=O)c1ccc(O)cc1
not listed: [18] | [19] | [20]
inactive: all other assays above

COc1cc2c(CCNC(C)=O)c[nH]c2cc1Cl
inactive: [18] | [19] | [20]

CN(C)c1ccc(C(=C2C=CC(=[N+](C)C)C=C2)c2ccccc2)cc1
active: [1] 398 nM | [2] 501 nM | [3] 398 nM | [4] 501 nM | [5] 251 nM | [6] 316 nM | [7] 251 nM | [8] 158 nM | [9] 251 nM | [10] 501 nM | [11] 199 nM | [12] 316 nM | [13] 126 nM | [14] 199 nM | [15] 316 nM | [16] 794 nM | [17] 1 µM

CCCCCCCC/C=C\CCCCCCCC(=O)NCCO
inactive: [18] | [19]

CN1[C@@H]2CC[C@H]1CC(OC(c1ccccc1)c1ccccc1)C2 (stereo partly drawn)
inactive: [18] | [19]

Brc1c(Br)c(Br)c2n[nH]nc2c1Br
inactive: [18] | [19]

O=C(Nc1cccc(C(=O)Nc2ccc(S(=O)(=O)O)c3cc(S(=O)(=O)O)cc(S(=O)(=O)O)c23)c1)Nc1cccc(C(=O)Nc2ccc(S(=O)(=O)O)c3cc(S(=O)(=O)O)cc(S(=O)(=O)O)c23)c1
inactive: [18] | [19]

O=C1C(SCCO)=C(SCCO)C(=O)c2ccccc21
inactive: [18] | [19]

CCN1/C(=C/C(C)=O)Sc2ccc(OC)cc21
inactive: [18] | [19]

Cc1ccc(O)c(N=Nc2ccccc2)n1
inactive: [18] | [19]

COc1ccccc1CNCCCCCCNCCCCCCCCNCCCCCCNCc1ccccc1OC
inactive: [18] | [19]

CC(C)NC[C@H](O)COc1cccc2[nH]ccc12
inactive: [18] | [19]

NC[C@@H]1O[C@H](C23CC4CC(CC(C4)C2)C3)Cc2c1ccc(O)c2O
inactive: [18] | [19]

O=c1[nH]c2cc(Cl)c(Cl)cc2[nH]c1=O
inactive: [18] | [19]

N[C@@H](CC(=O)O)C(=O)O
inactive: [18] | [19]

Cn1cc(C2=C(c3ccc(Cl)cc3Cl)C(=O)NC2=O)c2ccccc21
inactive: [18] | [19]

CC(C)(C=O)Cc1cc(C(C)(C)C)c(O)c(C(C)(C)C)c1
inactive: [18] | [19]

O=c1[nH]c2ccccc2n1CCCN1CCN(C(c2ccccc2)c2ccccc2)CC1
inactive: [18] | [19]

CCCN(CC1CC1)c1nc(C)nc(Nc2c(Cl)cc(Cl)cc2Cl)c1Cl
inactive: [18] | [19]

NCCCS(=O)(=O)O
inactive: [18] | [19]

N[C@H](CCCP(=O)(O)O)C(=O)O
inactive: [18] | [19]

N#C/C(=C\c1c[nH]c2ccccc12)C(=O)c1ccc(O)c(O)c1
inactive: [18] | [19]

Oc1cc2c(cc1O)CN(C(=S)NCCc1ccc(Cl)cc1)CCC2
inactive: [18] | [19]

COc1cc(OC)c(/C=C2/C(=O)Nc3ccccc32)c(OC)c1
inactive: [18] | [19]

CC(C)Cc1ccc([C@H](C)C(=O)O)cc1
inactive: [18] | [19]

CN(C)c1nc2c(Br)c(Br)c(Br)c(Br)c2[nH]1
inactive: [18] | [19]

CN=c1nc(-c2ccccc2)n(-c2ccccc2)s1
inactive: [18] | [19]

O=C1NC(O)=NC1(c1ccccc1)c1ccccc1
inactive: [18] | [19]

O=C(c1cc(O)c(O)c([N+](=O)[O-])c1)c1ccccc1F
inactive: [18] | [19]

COc1ccccc1N1CCN(CCCCNS(=O)(=O)c2cccc3c(N(C)C)cccc23)CC1
inactive: [18] | [19]

COC1=C(OC)C(=O)c2ccccc2C1=O
inactive: [18] | [19]
